For 26 molecules, outcome and AC50 results are on record in PubChem BioAssay (EPA / NIEHS).

Records with an inconclusive call do not appear. Where a structure was tested more than once in an assay, its records may differ in their call. Active and inactive are the calls of the source. The calls were made as follows: active = hit-call score of the fitted dose curve at least 0.9, where 1 is the maximum; inconclusive = response in the unintended direction; inactive = score below 0.9.

Test system in the first test: not listed separately
The experiment in a line: CCTE_Mundy_HCI_iCellGluta_NOG_NeuriteCount: CCTE's Neurite Outgrowth Assay in iCellGluta cells for Neurite Count, Mundy Lab (AID 2284342).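 Also: chemical exposure about 48 hours starting 2 hours after plating.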
Regarding `O=C(O)COc1ccc(Cl)cc1Cl`, the result was inactive.
The same measure, in the same setting: the value for `CNC(=O)CSP(=S)(OC)OC` was “inactive”.
Take `CC1(C)C(C=C(Cl)Cl)C1C(=O)OC(C#N)c1ccc(F)c(Oc2ccccc2)c1` (configuration not stated): the AC50 was 22.3 µM (active) and the call was inactive.
For the molecule `O=C(O)C(F)(F)C(F)(F)C(F)(F)C(F)(F)C(F)(F)C(F)(F)C(F)(F)F`, the molecule was classed as inactive.
With `CCC(C)(C)C(=O)OC1=C(c2ccc(Cl)cc2Cl)C(=O)OC12CCCCC2`, the molecule was classed as inactive.
For the molecule `COP(=O)(OC)OC=C(Cl)Cl`, the AC50 is 49 µM (active).
As for `CC1(c2ccc(Oc3ccccc3)cc2)OC(=O)N(Nc2ccccc2)C1=O` (configuration not stated), the outcome was inactive.
With `CC(C)N(C(=O)COc1nnc(C(F)(F)F)s1)c1ccc(F)cc1`, the result was inactive.
For the molecule `COP(=S)(OC)Oc1ccc([N+](=O)[O-])cc1`, the AC50 is 23.4 µM (active).
In the case of `O=S(=O)(O)C(F)(F)C(F)(F)C(F)(F)C(F)(F)C(F)(F)C(F)(F)C(F)(F)C(F)(F)F`, the result was inactive.
Turning to `CC[C@H](C)[C@H]1O[C@]2(C=C[C@@H]1C)C[C@@H]1C[C@@H](C/C=C(\C)[C@@H](O[C@H]3C[C@H](OC)[C@@H](O[C@H]4C[C@H](OC)[C@@H](O)[C@H](C)O4)[C@H](C)O3)[C@@H](C)/C=C/C=C3\CO[C@@H]4[C@H](O)C(C)=C[C@@H](C(=O)O1)[C@]34O)O2` (tested in a mixture with another compound), the AC50 was 3.36 µM (active).
Consider `O=[N+]([O-])/N=C1\NCCN1Cc1ccc(Cl)nc1`, for which the molecule was classed as inactive.
Regarding `O=S1OCC2C(CO1)C1(Cl)C(Cl)=C(Cl)C2(Cl)C1(Cl)Cl` (configuration not stated), the AC50 is 23 µM (active).

A further test deals with SERPINA7 (gene 6906). Description: CCTE_GLTED_hTBG: CCTE's human Thyroxine-binding Globulin (TBG) Inhibition Assay, Great Lakes Toxicology and Ecology Division (GLTED) Lab (AID 2284343).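 Also: active chemicals lower fluorescence versus DMSO baseline by displacing probe.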 The method, boiled down:
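Measures how far test chemicals displace ANSA bound to purified human TBG. The read-out is fluorescence at 380 nm excitation and 475 nm emission, taken after 2 h of incubation.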
`C#CCN1C(=O)COc2cc(F)c(N3C(=O)C4=C(CCCC4)C3=O)cc21`: the AC50 is 8.38 µM (active).
Regarding `CCCN(CCC)c1c([N+](=O)[O-])cc(C(F)(F)F)cc1[N+](=O)[O-]`, the AC50 was 5.16 µM (active).
Turning to `CC(C)(C)C(O)/C(=C\c1ccc(Cl)cc1Cl)n1cncn1` (configuration not stated), the AC50 was 30.8 µM (active).
Turning to `Oc1cc(Cl)ccc1Oc1ccc(Cl)cc1Cl`, the AC50 was 0.154 µM (active).
Consider `O=C(NC(=O)c1c(F)cccc1F)Nc1ccc(OC(F)(F)C(F)OC(F)(F)F)c(Cl)c1` (configuration not stated), for which the AC50 was 25 µM (active).
As to `CCN(CC)C(=O)SCc1ccc(Cl)cc1`, the AC50 is 22.4 µM (active).
The same measure, in the same setting: the value for `CC(C)OC(=O)Nc1cccc(Cl)c1` was 34.7 µM (active).
Turning to `Clc1ccccc1-c1nnc(-c2ccccc2Cl)nn1`, the concentration at half-maximal activity (AC50) is 0.23 µM (active).
As to `Oc1ccc(Cl)cc1Cc1ccccc1`, the half-maximal activity concentration (AC50) was 1.07 µM (active).
As to `O=C(O)CCCOc1ccc(Cl)cc1Cl`, the AC50 is 20.7 µM (active).
As for `COP(=S)(OC)Oc1ccc(SC)c(C)c1`, the AC50 was 12 µM (active).
Turning to `C[C@H]1[C@H](c2ccc(Cl)cc2)SC(=O)N1C(=O)NC1CCCCC1`, the half-maximal activity concentration (AC50) is 2.63 µM (active).
Consider `CCC(C)Nc1c([N+](=O)[O-])cc(C(C)(C)C)cc1[N+](=O)[O-]` (configuration not stated), for which the AC50 is 22.3 µM (active).
